Experimental data taken from the supplement of paper PMC8728848.
Shown is part of a subset that was picked to be rich in the strongest signals.

Legend:
Assay in all cases: glycan array binding signal (z-score within array); higher = stronger binding
Details in all cases: glycan notation: IUPAC condensed, linker removed
[1] = molecular target: GalNAc(b1-3)Gal(a1-4)Gal(b1-4)GlcNAc
In short: (§1)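 Glycan array data came from 3228 arrays in the Consortium for Functional Glycomics database, and only arrays with an available protein sequence were kept. Glycan names were put into IUPAC-condensed notation, and columns mapping to the same glycan were averaged. The binding signal is a within-array Z-score, averaged across arrays of one protein sequence run at different concentrations or buffers and across linkers. A negative Z-score can be read as non-binding.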

[2] = molecular target: GlcNAc(a1-4)Gal(b1-4)GalNAc
In short: as §1

[3] = molecular target: GlcNAc(b1-2)Man(a1-3)[GlcNAc(b1-2)Man(a1-6)]Man(b1-4)GlcNAc(b1-4)GlcNAc
In short: as §1

[4] = molecular target: GlcNAc(b1-2)[GlcNAc(b1-4)]Man(a1-3)[GlcNAc(b1-4)][GlcNAc(b1-2)Man(a1-6)]Man(b1-4)GlcNAc(b1-4)GlcNAc
In short: as §1

[5] = molecular target: GlcNAc(b1-3)Gal(b1-4)GlcNAc(b1-3)Gal(b1-4)GlcNAc(b1-2)[GlcNAc(b1-3)Gal(b1-4)GlcNAc(b1-3)Gal(b1-4)GlcNAc(b1-6)]Man(a1-6)[GlcNAc(b1-3)Gal(b1-4)GlcNAc(b1-3)Gal(b1-4)GlcNAc(b1-2)Man(a1-3)]Man(b1-4)GlcNAc(b1-4)[Fuc(a1-6)]GlcNAc
In short: as §1

[6] = molecular target: GlcNAc(b1-3)Gal(b1-4)GlcNAc(b1-3)Gal(b1-4)GlcNAc(b1-3)Gal(b1-4)GlcNAc(b1-3)Gal(b1-4)GlcNAc(b1-2)Man(a1-3)[GlcNAc(b1-3)Gal(b1-4)GlcNAc(b1-3)Gal(b1-4)GlcNAc(b1-3)Gal(b1-4)GlcNAc(b1-3)Gal(b1-4)GlcNAc(b1-2)Man(a1-6)]Man(b1-4)GlcNAc(b1-4)GlcNAc
In short: as §1

[7] = molecular target: GlcNAc(b1-3)Gal(b1-4)GlcNAc(b1-6)[GlcNAc(b1-3)]Gal(b1-4)GlcNAc
In short: as §1

[8] = molecular target: GlcNAc(b1-4)[GlcNAc(b1-6)]GalNAc
In short: as §1

[9] = molecular target: Man(a1-2)Man(a1-2)Man(a1-3)Man
In short: as §1

[10] = molecular target: Man(a1-2)Man(a1-2)Man(a1-6)[Man(a1-3)]Man
In short: as §1

[11] = molecular target: Man(a1-2)Man(a1-3)[Man(a1-2)Man(a1-6)]Man(a1-6)[Man(a1-2)Man(a1-2)Man(a1-3)]Man
In short: as §1

[12] = molecular target: Man(a1-3)[Man(a1-6)]Man(a1-6)[Man(a1-2)Man(a1-3)]Man(b1-4)GlcNAc(b1-4)GlcNAc
In short: as §1

[13] = molecular target: Neu5Ac(a2-3)Gal(b1-3)GlcNAc(b1-4)Gal(b1-4)Glc
In short: as §1

[14] = molecular target: Neu5Ac(a2-3)Gal(b1-3)[Neu5Ac(a2-6)]GalNAc
In short: as §1

[15] = molecular target: Neu5Ac(a2-3)Gal(b1-4)GlcNAc(b1-3)GalNAc
In short: as §1

[16] = molecular target: Neu5Ac(a2-3)Gal(b1-4)GlcNAc6S
In short: as §1

[17] = molecular target: Neu5Ac(a2-3)Gal(b1-4)[Fuc(a1-3)]GlcNAc(b1-3)Gal(b1-4)GlcNAc
In short: as §1

[18] = molecular target: Neu5Ac(a2-3)Gal(b1-4)[Fuc(a1-3)]GlcNAc6S
In short: as §1

[19] = molecular target: Neu5Ac(a2-3)GalNAc(b1-4)GlcNAc
In short: as §1

[20] = molecular target: Neu5Ac(a2-3)[GalNAc(b1-4)]Gal(b1-4)GlcNAc
In short: as §1

[21] = molecular target: Neu5Ac(a2-6)Gal(b1-4)GlcNAc(b1-2)Man
In short: as §1

[22] = molecular target: Neu5Ac(a2-6)Gal(b1-4)GlcNAc(b1-2)Man(a1-3)[GlcNAc(b1-2)Man(a1-6)]Man(b1-4)GlcNAc(b1-4)GlcNAc
In short: as §1

[23] = molecular target: Neu5Ac(a2-6)Gal(b1-4)GlcNAc(b1-2)Man(a1-3)[Man(a1-6)]Man(b1-4)GlcNAc(b1-4)GlcNAc
In short: as §1

[24] = molecular target: Neu5Ac(a2-6)Gal(b1-4)GlcNAc(b1-2)Man(a1-6)Man(b1-4)GlcNAc(b1-4)GlcNAc
In short: as §1

[25] = molecular target: Neu5Ac(a2-6)Gal(b1-4)GlcNAc(b1-2)Man(a1-6)[Man(a1-3)]Man(b1-4)GlcNAc(b1-4)GlcNAc
In short: as §1

[26] = molecular target: Neu5Ac(a2-6)Gal(b1-4)GlcNAc(b1-2)[Neu5Ac(a2-6)Gal(b1-4)GlcNAc(b1-4)]Man(a1-3)[GlcNAc(b1-4)][Neu5Ac(a2-6)Gal(b1-4)GlcNAc(b1-2)[Neu5Ac(a2-6)Gal(b1-4)GlcNAc(b1-6)]Man(a1-6)]Man(b1-4)GlcNAc(b1-4)GlcNAc
In short: as §1

B1: GS7807P-bth-537-23-537 (Bacteroides thetaiotaomicron) (protein)
chain: NYENINSNPYEAPDLSADGYALGSAMNNLAGCVVSPDVNTAQFTDCLLGGPLGGYFADSNAGFTETISNFNPKDDWSRVFLKSDKIIPTLYSNLTQVKLVSQNTNDPVPYAIAQVIKVAAMHRVTDAFGPIPYSQIGANGEIATPYDSQEVTYNTFFDELNAAIATLNENSNEQLVPTADYIYKGDVKKWIRFANSLKLRLAIRIAYANPVKAQQMAEEAVNPANGGVIESNADNATWNYFETSQNPIYVATRYNQVQTSDHGGVPCLTGGDTHAAADIICYMNGYKDNRREKFFTKSEWAGQDYVGMRRGIVIPELKTTGHKYSGVNIAPTSPLYWMNAAEVAFLRAEGQAVFNFSMGGTAESFYNQGIRLSFEQWGADGVEDYLKDDVNKPTAYTDPAGTNTYQNALSNITIKWNDSADKEEKQERIIVQKWIANWQLGNEAWADFRRTGYPKLIPVKENKSGGVVDSEKGARRMPYPLDEFVSNKANVEYAIANYLHGADNMATDVWWASKK
[1]
  glycan array binding signal (z-score): 0.36
[2]
  glycan array binding signal (z-score): -0.138
[3]
  glycan array binding signal (z-score): -0.374
[4]
  glycan array binding signal (z-score): -0.39
[5]
  glycan array binding signal (z-score): 19.1
[6]
  glycan array binding signal (z-score): 0.265
[7]
  glycan array binding signal (z-score): -0.326
[8]
  glycan array binding signal (z-score): -0.32
[9]
  glycan array binding signal (z-score): -0.398
[10]
  glycan array binding signal (z-score): -0.343
[11]
  glycan array binding signal (z-score): -0.267
[12]
  glycan array binding signal (z-score): 2
[13]
  glycan array binding signal (z-score): -0.398
[14]
  glycan array binding signal (z-score): -0.387
[15]
  glycan array binding signal (z-score): -0.371
[16]
  glycan array binding signal (z-score): -0.377
[17]
  glycan array binding signal (z-score): 0.04
[18]
  glycan array binding signal (z-score): -0.338
[19]
  glycan array binding signal (z-score): -0.329
[20]
  glycan array binding signal (z-score): -0.363
[21]
  glycan array binding signal (z-score): -0.32
[22]
  glycan array binding signal (z-score): -0.356
[23]
  glycan array binding signal (z-score): 1.81
[24]
  glycan array binding signal (z-score): 0.297
[25]
  glycan array binding signal (z-score): 5.2
[26]
  glycan array binding signal (z-score): -0.083
